Normalised cell number data for 40 compounds are collected here from PubChem BioAssay.

Values joined by “and” are separate entries in the source; they are usually repeats but may differ in a detail not shown here. Equal values may be shown once.

This assay in a line: EMT-state selective cytotoxicity in co-culture – imaging, PC-3E GFP, TEM4-18 mCherry, primary screen (AID 1345086).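 Note: cells exposed to compound for 72 h before imaging.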 The note with it: PC-3E GFP / TEM4-18 mCherry co-culture, imaging cell counts; measured here: epithelial PC-3E GFP cell survival; at 1 µM.
In turn, `C[C@@H]1[C@H](O)[C@@H](C)/C=C/C=C/CC/C=C/C=C/C=C/C=C/[C@H](OC2O[C@H](C)[C@@H](O)[C@H](N)[C@@H]2O)C[C@@H]2O[C@](O)(C[C@@H](O)[C@H](O)CC[C@@H](O)C[C@@H](O)C[C@@H](O)CC(=O)O[C@H]1C)C[C@H](O)[C@H]2C(=O)O` (stereo not given in full) showed a normalised cell number of 1.27.
On to `CN(CCC(N)CC(=O)N[C@H]1C=CC(n2ccc(N)nc2=O)O[C@@H]1C(=O)O)C(=N)N` (stereo not given in full), for which the normalised cell number came out at 1.2.
`C[C@]12CC[C@H](O)C[C@H]1CCC1C2CC[C@]2(C)[C@@H](C3=CC(=O)OC3)[C@@H](O)C[C@]12O` (stereo not given in full) displayed a normalised cell number of 0.91.
Regarding `C[C@H]1COc2c(N3CCNCC3)c(F)cc3c(=O)c(C(=O)O)cn1c23`, the normalised cell number came to 1.08.
The compound `Cc1ncc(C[n+]2csc(CCO)c2C)c(=O)[nH]1` displayed a normalised cell number of 1.27.
For `COc1cc2c(cc1OC)[C@@H]1C(=O)c3ccc4c(c3O[C@@H]1CO2)CC(C(C)C)O4` (stereo not given in full) the value was 0.56.
Take `C[N+]1(C)CCc2cc3c(cc2[C@H]1C1OC(=O)c2c1ccc1c2OCO1)OCO3` (stereo not given in full): the normalised cell number was determined as 1.35.
For `C[C@@H]1C(=O)OC2[C@H](O)C34[C@@H]5OC(=O)[C@@]3(OC3OC(=O)[C@H](O)[C@@]34[C@H](C(C)(C)C)[C@H]5O)[C@]21O` (stereo not given in full) the value was 0.86; for `C[CH2][Hg+].O=C([O-])c1ccccc1[S-].[Na+]`, 0.18; for `CC[C@H](C)/C=C(C)/C=C/C1=CC2=C(Cl)C(=O)[C@](C)(OC(C)=O)C(=O)C2=CO1`, 0.96.
Take `O=C1NCC[C@@H]1O`: the normalised cell number came out at 1.14.
For `CCCN1CCC[C@@H]2Cc3[nH]ncc3C[C@H]21` the value was 0.89; for `COc1cc2c(c3oc4cccc(O)c4c(=O)c13)[C@@H]1C=CO[C@@H]1O2`, 1.04.
For `Cc1cc(O)cc2oc(=O)c3c(O)cc(O)cc3c12` the value was 0.99; for `CN1C2CC(=O)CC1[C@H](O)C2` (stereo not given in full), 1.25; for `CC(=O)OC1CC[C@@]2(C)C(CCC3C2CC[C@]2(C)C(C4=CC(=O)OC4)C(OC(C)=O)CC32O)C1` (stereo not given in full), 0.16.
`CC1OC(=O)[C@@H](C(C)C)NC(=O)C(C(C)C)OC(=O)[C@H](C(C)C)NC(=O)C(C)OC(=O)[C@@H](C(C)C)NC(=O)C(C(C)C)OC(=O)[C@H](C(C)C)NC(=O)C(C)OC(=O)[C@@H](C(C)C)NC(=O)C(C(C)C)OC(=O)[C@H](C(C)C)NC1=O` (stereo not given in full) showed a normalised cell number of 0.32.
In turn, `COc1cc(=O)oc(/C=C/C=C/C=C/C(C)=C/[C@@]2(C)O[C@@H](C)[C@@](C)(O)[C@@H]2O)c1C` yielded a normalised cell number of 0.87.
For `C[C@]12C=CC(=O)C=C1CCC1C2CC[C@]2(C)C(=O)CCC12` (stereo not given in full) the value was 1.06; for `CCSCCC(N)C(=O)O` (stereo not given), 1.26; for `CC(=O)O[C@H]1C(=O)[C@@]2(C)C([C@H](OC(=O)c3ccccc3)[C@]3(O)C[C@H](O)C(C)=C1C3(C)C)[C@]1(OC(C)=O)CO[C@@H]1C[C@@H]2O` (stereo not given in full), 0.99.
Consider `c1ccc(S[C@@H]2OC3COC(c4ccccc4)OC3[C@H]3NC32)cc1` (stereo not given in full), for which the normalised cell number came out at 1.08.
The compound `C/C1=C\[C@@H](C)C/C=C/[C@H]2[C@@H]3O[C@]3(C)[C@@H](C)[C@H]3[C@H](Cc4c[nH]c5ccccc45)NC(=O)[C@]32C(=O)/C=C/C(=O)[C@@H]1O` had a normalised cell number of 1.11.
For `CC(C)[C@@H]1CC[C@](O)(CCl)[C@@H]2C(=O)OCC(C(=O)O)=C[C@H]21` the value was 1; for `C=Cc1cc(OC)c2c(c1)c(=O)oc1c2cc(OC)c2c(O)ccc([C@@H]3O[C@@H](C)[C@H](OC(C)=O)[C@H](N(C)C)[C@H]3O)c21`, 0.41.
As for `CN1C(=O)c2ccccc2NC(=O)[C@@H]1Cc1ccccc1`, the normalised cell number is 1.1.
For `N#Cc1c(Cl)nc(NC2CC2)c2ccccc12` the value was 1.32; for `C[N+]12CC[C@@]34c5ccccc5N5C(=O)CC6OCC=C(C1)[C@@H](CC32)[C@@H]6C54` (stereo not given in full), 0.95.
For `C[C@@H]1CC[C@@]2(OC1)OC1C(O)C3C4CC[C@H]5C[C@H](O[C@@H]6O[C@H](CO)[C@H](O[C@@H]7O[C@H](CO)[C@@H](O)[C@H](O[C@@H]8OC[C@@H](O)[C@H](O)[C@H]8O)[C@H]7O[C@@H]7O[C@H](CO)[C@H](O)[C@H](O[C@@H]8O[C@H](CO)[C@@H](O)[C@H](O)[C@H]8O)[C@H]7O)[C@H](O)[C@H]6O)[C@H](O)C[C@]5(C)C4CC[C@]3(C)C1[C@@H]2C` (stereo not given in full) the value was 0.9; for `C[C@@H]1CC[C@@]2(NC1)OC1CC3C4CC=C5C[C@@H](O)CC[C@]5(C)C4CC[C@]3(C)C1[C@@H]2C` (stereo not given in full), 1.11.
Consider `C[C@]12CCC3C(CC[C@H]4C[C@@H](O)CC[C@]34C)C1CCC2=O` (stereo not given in full), for which the normalised cell number was found to be 1.2.
`NCCc1c[nH]c2ccc(O)cc12` returned a normalised cell number of 0.95.
For `C[C@]12[C@H](O)CC3C(CC[C@@H]4C[C@@H](O)CC[C@]34C)[C@@]1(O)CC[C@@H]2C1=CC(=O)OC1` (stereo not given in full) the value was 0.38; for `COc1cc2c(cc1OC)[C@@]13CCN4CC5=CCOC6CC(=O)N2C1[C@H]6[C@H]5C[C@H]43` (stereo not given in full), 1.05 and 0.91; for `CCC(C)C1C(=O)OC(C(C)C)C(=O)N(C)C(C(C)C)C(=O)OC(C(C)C)C(=O)N(C)C(C(C)C)C(=O)OC(C(C)C)C(=O)N1C` (stereo not given), 1.02 and 0.67.
For `COc1cc([C@@H]2c3cc4c(cc3[C@H](OC(C)=O)C3COC(=O)[C@H]32)OCO4)cc(OC)c1OC` (stereo not given in full) the value was 0.19; for `CCC(C)[C@H]1O[C@]2(C=C[C@@H]1C)C[C@@H]1C[C@@H](C/C=C(\C)[C@@H](OC3C[C@H](OC)C(O[C@H]4C[C@H](OC)[C@@H](O)[C@H](C)O4)[C@H](C)O3)[C@@H](C)/C=C/C=C3\COC4[C@H](O)C(C)=C[C@@H](C(=O)O1)[C@]34O)O2` (stereo not given in full), 0.88.
With `COc1cc(O)c2c(=O)oc3cc(O)cc(C)c3c2c1`, the normalised cell number is 1.19.
The compound `C=CCSSCC=C` gave a normalised cell number of 0.87.
As to `C/C=C(\C)C(=O)O[C@H]1C[C@@H](OC(C)=O)[C@@]2(C(=O)OC)CO[C@@H]3C2[C@]12CO[C@](O)(C(=O)OC)[C@H]2[C@](C)(C12O[C@@]1(C)[C@H]1C[C@H]2OC2OC=C[C@@]21O)[C@@H]3O` (stereo not given in full), the normalised cell number came to 0.89.
